The OligoGym collection

What follows are sequences tested against APOA4 (assay: pooled miR-30 sensor sort-seq; sequence = guide strand). Settings: shRNA.
Also: reference of the scale not given here.

Q: For TTCTTCATCTGGAAGGTCAGGC, which sensor-assay potency score (higher = more potent) is on record?
A: 0.31

Q: TTTCTGGAGATGTTCCACGGCC was tested. Which sensor-assay potency score (higher = more potent) did it give?
A: -0.87

Q: Which sensor-assay potency score (higher = more potent) does the source give for TCTTTCTCCTTGAAGGTGCTGA here?
A: 0.0406

Q: Which sensor-assay potency score (higher = more potent) does the source give for TCCACGTTCTGGTCGATCTTGG here?
A: -1.41

Q: How did the sensor-assay potency score (higher = more potent) turn out when TTGGCCTTGAGCTCGTCGGCGT was run?
A: -0.576

Q: For TTCTGGTCGATCTTGGCCTTGA, which sensor-assay potency score (higher = more potent) is on record?
A: -0.621

The sequences below were run against APOBEC1 in the same assay as above. Settings: shRNA.

Q: TAGTTGACAAAATTCCTCCAGC was tested. Which sensor-assay potency score (higher = more potent) did it give?
A: 0.113

Q: How did the sensor-assay potency score (higher = more potent) turn out when TTGAAATCTTTAAACAGGGTGG was run?
A: 0.0773

Q: Which sensor-assay potency score (higher = more potent) does the source give for TTTAGTGGGTCATCATTGCTTG here?
A: -0.449

Q: How did the sensor-assay potency score (higher = more potent) turn out when TGAAAATCTCTTTCTGACGTAA was run?
A: -0.0382

Q: With TATAAAATTAACTTCCACGTGA as the sequence, how does the sensor-assay potency score (higher = more potent) read?
A: 0.0953

Q: With TTTTTATAAAATTAACTTCCAC as the sequence, how does the sensor-assay potency score (higher = more potent) read?
A: -0.469

Q: How did the sensor-assay potency score (higher = more potent) turn out when TACAACATCATCCACAGAGGTG was run?
A: -0.853

Q: TAACAAGGTCCCTGAGACCTTG was tested. Which sensor-assay potency score (higher = more potent) did it give?
A: -0.747

Q: How did the sensor-assay potency score (higher = more potent) turn out when TTAAACAGGGTGGAAGACTTAG was run?
A: -0.633

Q: With TAATCTGAATAGTTACTCCACT as the sequence, how does the sensor-assay potency score (higher = more potent) read?
A: -0.77

Q: With TTTCGTAGAGCAGACAGGCCTC as the sequence, how does the sensor-assay potency score (higher = more potent) read?
A: -0.178

Q: Which sensor-assay potency score (higher = more potent) does the source give for TAGAAGACGTCAAACTCCCAGG here?
A: -0.81

Q: Which sensor-assay potency score (higher = more potent) does the source give for TTGCCGATTTTGTTGATCCATG here?
A: -1.51

Q: For TTGATTTCGTAGAGCAGACAGG, which sensor-assay potency score (higher = more potent) is on record?
A: -1.09

Q: With TTTTGTTGATCCATGTGCCAAA as the sequence, how does the sensor-assay potency score (higher = more potent) read?
A: -1.26

Q: With AATTATGCAGTGCAGCTCCAGT as the sequence, how does the sensor-assay potency score (higher = more potent) read?
A: -0.901

Q: For TTAACTTCCACGTGATTGGTGG, which sensor-assay potency score (higher = more potent) is on record?
A: 0.311

Q: Which sensor-assay potency score (higher = more potent) does the source give for TAGAATTATGCAGTGCAGCTCC here?
A: 0.275

Q: TTTTTGCCTGAGCTTCGCCAGA was tested. Which sensor-assay potency score (higher = more potent) did it give?
A: -1.38

Q: For TCCACTGTTAACAAGGTCCCTG, which sensor-assay potency score (higher = more potent) is on record?
A: -0.838

Q: With TAGAGTCACACCAGGGTGCCGA as the sequence, how does the sensor-assay potency score (higher = more potent) read?
A: -0.942

Q: For TTTTATAAAATTAACTTCCACG, which sensor-assay potency score (higher = more potent) is on record?
A: -0.657

Q: For ATAATCTGAATAGTTACTCCAC, which sensor-assay potency score (higher = more potent) is on record?
A: 0.108

Q: For TAAAATTAACTTCCACGTGATT, which sensor-assay potency score (higher = more potent) is on record?
A: -0.973

What follows are sequences tested against APOBEC3A in the same assay as above. Settings: shRNA.

Q: Which sensor-assay potency score (higher = more potent) does the source give for TGTGGATCCATCAAGTGTCTGG here?
A: -0.129

Q: With TATTCTGAGAATATTGAGCATA as the sequence, how does the sensor-assay potency score (higher = more potent) read?
A: -1.17

Q: Which sensor-assay potency score (higher = more potent) does the source give for AATCTTACTATTGTGTACTTGG here?
A: 0.0307

Q: For TTAAATTCATCGTAGGTCATGA, which sensor-assay potency score (higher = more potent) is on record?
A: 0.00462

Q: Which sensor-assay potency score (higher = more potent) does the source give for TTGATCGGGAGCATACTGCTTT here?
A: 0.642

Q: Which sensor-assay potency score (higher = more potent) does the source give for TGGTCCATCTTGACCGAGGTGC here?
A: -0.749

Q: For TACATTGAAAATTATTCTGAGA, which sensor-assay potency score (higher = more potent) is on record?
A: -1.07

Q: Which sensor-assay potency score (higher = more potent) does the source give for TTCGTAGCACAGGTAGGTCTTA here?
A: -0.473

Q: For TTAGTCTAGATATGAAGCCAAA, which sensor-assay potency score (higher = more potent) is on record?
A: -1.73

Q: With TTAAAAATCTACTTGATCGGGA as the sequence, how does the sensor-assay potency score (higher = more potent) read?
A: 0.68
